# Rows were chosen to be rich in hits. Some 27% of all compounds tested hit in one or more screens of this group.
# CYP2C19 act – cytochrome P450 2C19 (human) activation; P33261; recombinant CYP2C19, luciferin-H EGE luminescence; active compounds read high; 0 = fully inhibited enzyme, 1 = untreated enzyme; activation factor at 5 µM; 96,000 tested, under 10 active; AID 1025;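 active = activation factor of at least 2 at 5 µM in the primary screen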;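 note: 0 = wells with 2.5 mM tranylcypromine and 1 = vehicle-only wells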
# CYP2C9 inhib – inhibitors of human CYP2C9. P11712. CYP2C9 Supersomes, luciferin-H conversion, luminescence. inhibition, % at 5 µM. actives 20% (n = 96,000);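 active = blocking of liver enzyme CYP2C9 beyond about 50% at 5 µM, limit read from the data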
# CYP2C19 inhib – human CYP2C19 inhibition; CYP2C19 Supersomes, luciferin-H EGE luminescence, 30 min; actives 21% (n = 96,000); P33261; inhibition, % at 5 µM;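 active = CYP2C19 inhibition above a set limit at 5 µM in the primary screen, cut at about 50% in these data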;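 note: plate controls were negative control wells for no effect and 2.5 mM tranylcypromine positive control for full effect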
# Cav32 inh – inhibitors of human Cav3.2 T-type calcium channel | O95180 | Cav3.2-expressing cells, Fluo-4 calcium fluorescence FDSS; active compounds read low | B-score at 10 µM | actives 4% (n = 100,000) | AID 449739;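 active = single-dose well whose peak fluorescence ratio is a statistical outlier from its plate by either plate-standardised score or position-corrected B-score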
# CYP2C9 activ – increases human cytochrome P450 2C9 activity; P11712; recombinant CYP2C9, luciferin-H conversion, luminescence; active compounds read high; factor 1 = untreated enzyme, 0 = blocked; activation factor at 5 µM; actives 1.4% (n = 96,000);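 active = activation factor of 2 or more for CYP2C9 at a 5 µM dose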;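 note: 0 = sulfaphenazole-blocked wells and 1 = vehicle-only wells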
# An asterisk follows results filed as active; nt = no result shown.
SMILES,CYP2C19 act,CYP2C9 inhib,CYP2C19 inhib,Cav32 inh,CYP2C9 activ
CCCCNC(=O)c1onc(CSc2ccccc2)c1C(=O)O,0.8,57*,19,0.075,0.4
O=C(CCc1ccc(S(=O)(=O)NC2CCCCC2)cc1)Nc1ccccc1,0.8,31,22,-0.011,0.7
Cn1c(Cn2cnc3ccccc32)nnc1SCc1ccccc1,0.7,23,33,0.54,0.8
C[C@@H](C(=O)NCc1ccccc1)N1C(=O)C2CC=CCC2C1=O (some centres undefined),1,-22,-3,-0.072,1.2
COc1ccc(C(NC(=O)CNC(C)=O)C(=O)Nc2ccc3c(c2)OCCO3)cc1 (centres undefined),0.8,5,16,1.8,0.9
O=C(c1noc2c1CCCC2)N1CCN(Cc2ccccc2)CC1,0,4,97*,1.4,1
CC(=O)/C(=C/Nc1ccc(Oc2ccccc2)cc1)c1ccccc1,0.3,89*,68*,-0.29,0.1
CCOC(=O)C(C)Sc1nnc(CNC(=O)c2ccc(OC)cc2)n1C1CCCCC1 (centres undefined),0.4,21,62*,-1.5,0.8
O=S(=O)(c1ccc2c(c1)OCCO2)N(Cc1ccc(F)cc1)Cc1nnc(-c2cccs2)o1,0.7,87*,33,-3.5,0.1
CCCn1c(=O)c2ccccc2n2c(SCC(=O)c3cc(C)n(CCOC)c3C)nnc12,0.5,26,48,nt,0.7
CCOC(=O)c1c(-c2ccccc2)csc1NC(=O)c1ccc(N2C(=O)CCC2=O)cc1,0.8,50*,15,-2.2,0.5
CC(C)c1nc2sc3c(c2c(=O)o1)CCCC3,0.5,66*,51*,0.25,0.3
CCc1cc2c(N3CCN(c4ccccc4)CC3)ncnc2s1,0.7,56*,35,-3.6,0.4
O=C(Cn1cc(C(=O)COc2ccccc2)c2ccccc21)NCc1ccco1,0.6,78*,39,-3.4,0.2
Cc1cc(=O)[nH]c(Nc2c(C)n(C)n(-c3ccccc3)c2=O)n1,1.2,-14,-15,0.45,1.1
Cc1ccccc1-c1nc(CN2CCC(C(=O)N3CCN(c4ccccn4)CC3)CC2)c(C)o1,0.9,55*,13,0.42,0.4
Cc1ccc(CNc2oc(COc3ccccc3Cl)nc2C#N)cc1,0.7,61*,30,-0.68,0.4
CCN(CC)c1nc(OC)nc(-n2nnc(C(C)=O)c2C)n1,1.1,-10,-6,0.32,1.1
O=C(Oc1cccnc1)c1cc(S(=O)(=O)N2CCCCC2)ccc1Cl,1,11,1,0.71,0.9
CCc1ccccc1NC(=O)C(Cc1cccc(OC)c1OC)c1nn[nH]n1 (centres undefined),1,50*,0,0.38,0.5
COc1ccccc1NC(=O)N1CCCC(c2nc3c(nnn3Cc3ccc(C)cc3)c(=O)[nH]2)C1 (centres undefined),0.3,27,67*,-0.027,0.7
COC(=O)[C@H]1C[C@H]1[C@@H](NC(=O)c1ccc[nH]1)c1ccccc1,nt,nt,nt,-0.85,nt
Cc1ccc(-c2nc(NCCN3CCOCC3)c3ccccc3n2)cc1,0.4,72*,59*,2,0.3
COc1cccc(C(=O)OCc2ccccc2C#N)c1O,0.1,76*,92*,-1.7,0.2
Cc1c(C(=O)NCC2COc3ccccc3O2)oc2ccc(S(=O)(=O)N3CC(C)CC(C)C3)cc12 (centres undefined),0.8,43,15,-3.9*,0.6
SMILES,CYP2C19 act,CYP2C9 inhib,CYP2C19 inhib,Cav32 inh,CYP2C9 activ
COc1ccc(N2CCN(C(CNS(=O)(=O)c3cc(F)ccc3F)c3cccnc3)CC2)cc1 (centres undefined),0.3,57*,74*,nt,0.4
Cc1ncsc1CCSc1nc2ccccc2c(=O)n1C,0.2,68*,77*,-1.7,0.3
CS(=O)(=O)c1cnc(-c2ccccc2)nc1Oc1ccc(Cl)cc1,0.7,14,32,-2.8,0.9
COc1ccc(OCC(O)CNC(=O)c2ccccc2C(=O)O)cc1 (centres undefined),nt,nt,nt,0.85,nt
CCC/C(O)=C1\C(=O)CC(c2ccccc2)CC1=NCCc1c(C)[nH]c2ccc(C)cc12 (centres undefined),nt,nt,nt,-1.1,nt
CN(CC(=O)N1CCc2ccccc21)S(=O)(=O)c1ccc(Br)s1,0.1,-23,94*,-2.5,1.2
CCCCCCNCc1ccc(Br)cc1,0.2,1,75*,0.59,1
C=CCN(CC=C)C(=O)Nc1cc(Cl)ccc1OC,0.1,-172,85*,-1.5,2.7*
Cc1c(C#N)c2ccccc2n1CC(=O)NC(C)c1ccccc1 (centres undefined),0.1,59*,87*,-3.9,0.4
OCCOCCn1c(C(CO)Nc2nc(-c3ccc(F)cc3)cs2)nc2ccccc21 (centres undefined),nt,nt,nt,0.021,nt
O=C(NCc1ccccc1Cl)C1CCCN(S(=O)(=O)c2cnc[nH]2)C1 (centres undefined),0,92*,96*,1.5,0.1
Cc1ccc(OC(=O)CCC(=O)Nc2ccc(S(=O)(=O)Nc3cc(C)on3)cc2)cc1,nt,nt,nt,1.1,nt
CC(C)(CNC(=O)c1cc2ccccc2o1)N1CCOCC1,0.9,14,10,0.82,0.9
O=S(=O)(Nc1cccnc1)c1cccc(C(F)(F)F)c1,0.8,-21,24,0.1,1.2
COc1ccc(CNC(=O)Nc2ccc(OC)cc2)cc1,0.4,-9,59*,0.058,1.1
COc1ccccc1CNC(=O)c1ccc(-c2ccccc2Cl)o1,nt,nt,nt,-2.1,nt
O=C(NC1CCCc2ccccc21)C1CCC(CNS(=O)(=O)c2cccc3nsnc23)CC1 (centres undefined),1.1,-2,-6,0.12,1
CCCN(Cc1cc2cc(C)ccc2[nH]c1=O)C(=O)c1cccc(OC)c1,0.4,58*,64*,-1.1,0.4
NC(=O)[C@H]1CC2(CC(c3cccc(NC(=O)COc4ccc(Cl)cc4)c3)=NO2)CN1C(=O)Cc1ccc([N+](=O)[O-])cc1 (some centres undefined),nt,nt,nt,-0.41,nt
Cc1cccc(Cc2cnc(NC(=O)c3ccc(C)o3)s2)c1,0.6,12,39,-6*,0.9
O=C(COC(=O)c1ccc(N2CCCC2=O)cc1)NCc1ccco1,1,14,-3,0.64,0.9
CCOC(=O)c1c(=O)n(O)c2ccc(C)cc2[n+]1[O-],1.2,-18,-15,-0.38,1.2
COc1ccc(N2CCN(C(c3ccccc3)c3sc4nc(C)nn4c3O)CC2)cc1 (centres undefined),nt,nt,nt,-0.87,nt
CC(=O)/C(C#N)=C1\NC(=O)C(Cc2ccccc2Cl)S1 (centres undefined),nt,nt,nt,-1.6,nt
Cc1ccc(CCNC(=O)CS(=O)Cc2nc(-c3cccc(C)c3)oc2C)cc1 (centres undefined),0.4,70*,64*,-5.2*,0.3
CC(C(=O)NCc1ccco1)n1cc(C(=O)c2ccco2)c2ccccc21 (centres undefined),0.8,30,20,-0.016,0.7
